# PubChem BioAssay (NCI)
# About 83,000 compounds went through this panel and 20% of them were active in at least one assay; those are over-represented in the sample as a whole.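 In brief: 96-well plates, 48 h treatment, single concentration, percent growth endpoint.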 Unmarked numbers belong to inactive results. The source made the active and inactive calls. How the source made its calls: active means growth percent below 10; inactive means the rest.
# How the values were obtained:
# Assay in all cases: NCI-60 one-dose screen, 48 h (100 = growth as untreated, 0 = no growth, -100 = all killed)
# [1] = tested on: NCI-H23 lung; conditions: 10 µM unless noted
# [2] = tested on: NCI-H226 lung; conditions: 10 µM unless noted
# [3] = tested on: NCI-H322M lung; conditions: 10 µM unless noted
# [4] = tested on: HOP-62 NSCLC; conditions: 10 µM unless noted
# [5] = tested on: NCI-H460 lung; conditions: 10 µM unless noted
# [6] = tested on: HOP-92 NSCLC; conditions: 10 µM unless noted
# [7] = tested on: NCI-H522 lung; conditions: 10 µM
# [8] = tested on: 786-0 renal; conditions: 10 µM unless noted
# [9] = tested on: COLO 205 colon; conditions: 10 µM unless noted
SMILES,growth [1],growth [2],growth [3],growth [4],growth [5],growth [6],growth [7],growth [8],growth [9]
O=Cc1ccccc1C(=O)O,100%,100%,96.7%,96.7%,99.5%,101%,96.7%,97.4%,112%
CC(=O)O[C@H]1CC[C@@]2(C)C(=CC[C@@H]3[C@@H]2CC[C@]2(C)C(c4cccnc4)=CC[C@@H]32)C1,66.6%,64.1%,95.6%,75.7%,68.2%,79.4%,38.3%,13.6%,81.8%
OCCN1CCN(CCCN2c3ccccc3Sc3ccc(C(F)(F)F)cc32)CC1,65.5%,82.7%,65%,45.9%,6.79% (active),6.66% (active),19.5%,38.7%,-81.9% (active)
O=C(/C=C/c1cccc(O)c1)c1cccc(-n2cc(-c3ccccc3)[nH]c2=O)c1,14.4%,3.79% (active),21.4%,16.9%,34.8%,26.7%,-21.8% (active),-59.7% (active),83.8%
BrC1CC(Br)c2c1c1c(c3c2C(Br)CC3Br)C(Br)CC1Br (stereo unspecified),99.7%,101%,97.7%,103%,93.4%,89.9%,84.4%,116%,105%
O=C(COc1cccc(/C=C2\Oc3ccc4ccccc4c3C2=O)c1)c1ccc(Cl)cc1,28.3%,91.9%,108%,101%,114%,81.9%,38%,105%,102%
CC1Cc2ccccc2N1C(=O)c1ccc(C(=O)c2ccccc2)cc1 (stereo unspecified),98.3%,78.1%,91.2%,80.5%,99.3%,92%,77.3%,86.7%,97.1%
N#Cc1c(-c2ccc(F)cc2)n2c(nc1=O)SC(=O)C2=O,98.6%,87.2%,104%,120%,101%,96.6%,103%,100%,134%
CCCCN1c2nc3ccccc3cc2Sc2cc3ccccc3nc21,97.6%,93.2%,104%,90.7%,99%,28.4%,92.8%,98.5%,132%
C[C@H]1C(=O)N2c3ccccc3[C@@]3(O)C[C@@H](n4cnc5ccccc5c4=O)C(=O)N1[C@@H]23,106%,98.1%,109%,97.4%,107%,102%,92.5%,102%,110%
CCSc1ncc(Br)c(Sc2nc(N)nc3nc[nH]c23)n1,37.9%,65.4%,89.1%,31.8%,46.6%,31.6%,59%,33.6%,110%
COC(=O)C1CCN(S(=O)(=O)c2ccc(-c3ccccc3)cc2)CC1,97.7%,93.3%,116%,113%,110%,86.8%,99.8%,113%,108%
C=C(CN1CCc2c([nH]c3ccccc23)C1)c1ccc(C(=O)Nc2ccon2)cc1,85.9%,92.7%,125%,88.2%,101%,31.5%,-15% (active),96%,83.6%
Cc1ccc(S(=O)(=O)N2CCN(C(=O)CSc3nc4ccc(C)cc4[nH]3)CC2)cc1,105%,91.3%,116%,106%,110%,96.6%,97.2%,107%,143%
C[C@H]1O[C@@H](O[C@H]2[C@@H](O)C[C@H](O[C@H]3[C@@H](O)C[C@H](O[C@H]4CC[C@]5(C)C6C[C@@H](O)[C@]7(C)[C@@H](C8=CC(=O)OC8)CC[C@]7(O)C6CC[C@@H]5C4)O[C@@H]3C)O[C@@H]2C)C[C@H](O)[C@@H]1O (stereo partly specified),-54.9% (active),-100% (active),-75.3% (active),-100% (active),-95.1% (active),-26% (active),-83.9% (active),-91.7% (active),-85.9% (active)
CC(C)CC1NC(=O)C(CCCN)NC(=O)C(C(C)C)NC(=O)C2CCCN2C(=O)C(Cc2ccccc2)NC(=O)C(CC(C)C)NC(=O)C(CCCN)NC(=O)C(C(C)C)NC(=O)C2CCCN2C(=O)C(Cc2ccccc2)NC1=O (stereo unspecified),-75.9% (active),-59.7% (active),-65.5% (active),-86.5% (active),-73.2% (active),-56.7% (active),-80.7% (active),-85.9% (active),-90.2% (active)
COc1cc(OC)c2c(c1Cl)O[C@]1(C2=O)C(OCc2ccccc2)=CC(=O)C[C@H]1C,20.9%,45.8%,36.4%,5.17% (active),6.23% (active),-16.7% (active),-24.7% (active),37.8%,-32.6% (active)
COc1ccc(C(=O)COc2cccc(/C=C3\CSc4ccc(Cl)cc4C3=O)c2)cc1,87.1%,75.1%,93.5%,95.8%,101%,68%,61.7%,97.3%,123%
CC(=O)N1N=C(c2ccc(Nc3ccnc4cc(Cl)ccc34)cc2)CC1c1ccc(Cl)cc1 (stereo unspecified),67.8%,75.2%,96.3%,73.1%,62.9%,35.4%,24%,62.5%,85.5%
CCSc1nc(-c2ccco2)n2nc(-c3ccco3)cc2n1,93.5%,90.7%,117%,100%,92.1%,89.6%,101%,111%,114%
CCOC(=O)Nc1cc(-c2ccc(C)c(NS(C)(=O)=O)c2)nn2c(C)nnc12,18%,35%,2.04% (active),14.1%,28.5%,-10.2% (active),-11.8% (active),35.5%,3.41% (active)
CC(=O)c1ccccc1NC(=O)C(C)(c1ccccc1)c1ccccc1,82.7%,91%,89.3%,40.4%,106%,86.4%,77.3%,92.5%,114%
NC(=O)c1cc(Br)cc(Br)c1NS(=O)(=O)c1ccccc1,100%,95.3%,94.5%,98%,102%,93.6%,100%,108%,101%
CCCCc1ccc(C(N)=O)nc1,102%,86.5%,103%,99.3%,108%,62.5%,85.3%,92.6%,118%
O=C(O)CCNS(=O)(=O)c1ccc(-c2ccccc2)cc1,98.4%,92%,129%,103%,114%,83.9%,98.4%,106%,111%
COc1ccc(CNC(=O)c2c(C)n([O-])c3ccccc3[n+]2=O)cc1,93.8%,102%,144%,94.3%,112%,82.6%,-15.1% (active),101%,122%
O=C(COc1cccc(/C=C2\Cc3ccccc3C2=O)c1)c1ccc(Cl)cc1,96.1%,105%,131%,98%,117%,86.6%,81.1%,97.8%,142%
C[N+]1(C)C2CC[C@@H]1CC(OC(=O)C(O)c1ccccc1)C2 (stereo partly specified),95.9%,84.7%,97.8%,117%,119%,91.4%,110%,104%,129%
Nc1nc(SCc2cccnc2)c2ncn(C3OC(CO)C(O)C3O)c2n1 (stereo unspecified),97.9%,94.9%,108%,85.7%,96.6%,78.1%,102%,103%,114%
